# Measured values from PMC7862700, “An all-to-all approach to the identification of sequence-specific readers for epigenetic DNA modifications on cytosine”.
# Legend:
# Assay in all cases: DAPPL (digital affinity profiling via proximity ligation, sequencing); 10 mM Tris-HCl pH 7.5, 50 mM NaCl, 1 mM DTT, 4% glycerol, room temperature, 30 min; GST-TFs on glutathione beads, 16-mer random dsDNA library, 0.1% formaldehyde crosslink after washing; high values mean tight binding
# Settings in all cases: protein: recombinant; tags: N-terminal GST; dsDNA, one strand shown
# ETV1 = ETV1 (Homo sapiens, UniProt P50549 1-477)
# How it was run: (§1)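 Sequencing on an Illumina NextSeq500 followed washing, crosslinking with 0.1% formaldehyde, proximity ligation (BsaI/T4 ligase, 1 h, 37 °C) and PCR amplification of pools that had been incubated for 30 min at room temperature with 200 nmole of a random double-stranded 16-mer DNA library in Tris/NaCl/DTT/glycerol buffer. Each pool held DNA-barcoded human transcription factors, expressed in yeast as GST fusions and captured on glutathione beads, plus a tag-only sample. Binding signal is a hexamer's read frequency for a factor divided by its frequency in the tag-only sample.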
# ERF = biological target: T1, ERF (Homo sapiens, UniProt P50548 1-548)
# T1 sequence: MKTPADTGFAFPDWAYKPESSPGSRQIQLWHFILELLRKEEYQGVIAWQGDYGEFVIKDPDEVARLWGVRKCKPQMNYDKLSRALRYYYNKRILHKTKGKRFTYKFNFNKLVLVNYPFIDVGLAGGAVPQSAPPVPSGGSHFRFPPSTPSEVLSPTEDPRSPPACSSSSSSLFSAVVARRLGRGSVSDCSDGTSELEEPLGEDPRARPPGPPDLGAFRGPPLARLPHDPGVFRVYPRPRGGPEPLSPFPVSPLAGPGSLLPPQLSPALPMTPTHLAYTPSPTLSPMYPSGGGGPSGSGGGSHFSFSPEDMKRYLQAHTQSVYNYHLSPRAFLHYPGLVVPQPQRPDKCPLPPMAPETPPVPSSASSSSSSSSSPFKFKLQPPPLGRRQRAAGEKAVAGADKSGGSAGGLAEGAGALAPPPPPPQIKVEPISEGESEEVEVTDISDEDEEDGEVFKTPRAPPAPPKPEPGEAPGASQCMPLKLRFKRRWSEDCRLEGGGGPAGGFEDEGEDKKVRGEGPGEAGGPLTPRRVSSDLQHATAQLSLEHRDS
# How it was run: as §1
# ETV3L = biological target: T2, ETV3L (Homo sapiens, UniProt Q6ZN32 1-361)
# T2 sequence: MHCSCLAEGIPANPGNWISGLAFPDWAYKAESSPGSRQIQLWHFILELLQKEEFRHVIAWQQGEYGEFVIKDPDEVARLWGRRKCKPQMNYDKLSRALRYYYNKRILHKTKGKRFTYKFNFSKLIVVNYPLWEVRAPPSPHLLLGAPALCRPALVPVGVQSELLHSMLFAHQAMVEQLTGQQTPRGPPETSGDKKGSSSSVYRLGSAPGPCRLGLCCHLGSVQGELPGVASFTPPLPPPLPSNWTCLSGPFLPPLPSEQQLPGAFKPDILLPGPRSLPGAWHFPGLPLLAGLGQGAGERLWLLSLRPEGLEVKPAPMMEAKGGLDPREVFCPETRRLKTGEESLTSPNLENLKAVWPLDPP
# How it was run: as §1
# ETS2 = biological target: T3, ETS2 (Homo sapiens, UniProt P15036 1-469)
# T3 sequence: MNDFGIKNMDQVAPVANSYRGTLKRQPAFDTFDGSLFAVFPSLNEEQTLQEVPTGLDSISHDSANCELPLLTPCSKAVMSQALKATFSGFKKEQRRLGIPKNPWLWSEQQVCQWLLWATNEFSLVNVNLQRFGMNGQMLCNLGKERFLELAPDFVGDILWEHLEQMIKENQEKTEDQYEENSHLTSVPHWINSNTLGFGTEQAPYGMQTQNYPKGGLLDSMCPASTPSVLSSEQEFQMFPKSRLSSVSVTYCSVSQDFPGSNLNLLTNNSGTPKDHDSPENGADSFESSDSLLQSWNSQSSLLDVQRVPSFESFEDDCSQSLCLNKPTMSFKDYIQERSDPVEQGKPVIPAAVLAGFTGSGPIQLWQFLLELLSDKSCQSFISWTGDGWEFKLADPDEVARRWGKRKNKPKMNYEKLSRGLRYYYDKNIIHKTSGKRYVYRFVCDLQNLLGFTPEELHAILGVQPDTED
# How it was run: as §1
# SPDEF = biological target: T4, SPDEF (Homo sapiens, UniProt O95238 1-335)
# T4 sequence: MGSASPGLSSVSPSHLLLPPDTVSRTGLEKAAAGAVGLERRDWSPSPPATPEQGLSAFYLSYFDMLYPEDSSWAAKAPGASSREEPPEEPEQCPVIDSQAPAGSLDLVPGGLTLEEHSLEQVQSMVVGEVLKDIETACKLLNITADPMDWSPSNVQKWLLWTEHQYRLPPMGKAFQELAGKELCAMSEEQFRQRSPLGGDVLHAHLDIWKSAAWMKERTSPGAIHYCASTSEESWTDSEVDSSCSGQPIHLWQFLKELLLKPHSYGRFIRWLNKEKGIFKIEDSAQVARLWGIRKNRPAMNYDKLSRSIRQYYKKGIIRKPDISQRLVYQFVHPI
# How it was run: as §1
# ETV7 = biological target: T5, ETV7 (Homo sapiens, UniProt Q9Y603 1-341)
# T5 sequence: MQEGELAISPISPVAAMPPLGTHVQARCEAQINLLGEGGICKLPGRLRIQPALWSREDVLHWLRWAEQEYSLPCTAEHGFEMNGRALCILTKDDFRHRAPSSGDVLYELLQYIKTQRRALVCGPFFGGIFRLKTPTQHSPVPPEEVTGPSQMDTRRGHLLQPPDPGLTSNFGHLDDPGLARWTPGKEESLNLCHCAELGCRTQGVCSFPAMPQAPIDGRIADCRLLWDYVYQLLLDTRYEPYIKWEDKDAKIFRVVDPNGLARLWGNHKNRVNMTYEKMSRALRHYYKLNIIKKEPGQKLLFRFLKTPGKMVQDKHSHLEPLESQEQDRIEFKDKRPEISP
# How it was run: as §1
# ELF5 = biological target: T6, ELF5 (Homo sapiens, UniProt Q9UKW6-2 1-255)
# T6 sequence: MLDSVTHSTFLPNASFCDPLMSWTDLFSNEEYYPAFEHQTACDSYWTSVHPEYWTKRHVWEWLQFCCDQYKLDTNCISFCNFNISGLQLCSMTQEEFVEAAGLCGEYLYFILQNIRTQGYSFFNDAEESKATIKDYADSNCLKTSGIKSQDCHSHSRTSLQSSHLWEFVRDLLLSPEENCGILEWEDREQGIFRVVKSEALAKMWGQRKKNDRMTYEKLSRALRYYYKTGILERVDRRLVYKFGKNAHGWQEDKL
# How it was run: as §1
# ETV3 = biological target: T7, ETV3 (Homo sapiens, UniProt P41162-2 1-143)
# T7 sequence: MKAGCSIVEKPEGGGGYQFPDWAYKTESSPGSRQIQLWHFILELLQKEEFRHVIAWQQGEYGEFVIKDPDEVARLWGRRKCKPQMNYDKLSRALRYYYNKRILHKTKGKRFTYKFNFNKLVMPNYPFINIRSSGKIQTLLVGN
# How it was run: as §1
# ETV6 = ETV6 (Homo sapiens, UniProt P41212 1-452)
# How it was run: as §1
# ETV6, sequence (P41212 whole entry): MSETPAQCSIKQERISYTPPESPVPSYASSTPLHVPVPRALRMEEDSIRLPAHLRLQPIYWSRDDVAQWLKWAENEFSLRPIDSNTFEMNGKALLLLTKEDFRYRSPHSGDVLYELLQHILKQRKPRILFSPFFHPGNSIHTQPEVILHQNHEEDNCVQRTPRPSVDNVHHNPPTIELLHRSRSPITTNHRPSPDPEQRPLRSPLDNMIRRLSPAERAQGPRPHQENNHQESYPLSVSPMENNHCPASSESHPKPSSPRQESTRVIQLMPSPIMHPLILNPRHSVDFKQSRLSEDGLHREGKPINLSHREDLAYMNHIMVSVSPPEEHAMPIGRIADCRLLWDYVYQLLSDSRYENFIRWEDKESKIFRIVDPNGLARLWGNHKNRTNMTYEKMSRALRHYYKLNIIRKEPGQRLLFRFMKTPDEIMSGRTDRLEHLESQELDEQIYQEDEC
# ETV1, sequence (P50549 whole entry, the tested form may be a part): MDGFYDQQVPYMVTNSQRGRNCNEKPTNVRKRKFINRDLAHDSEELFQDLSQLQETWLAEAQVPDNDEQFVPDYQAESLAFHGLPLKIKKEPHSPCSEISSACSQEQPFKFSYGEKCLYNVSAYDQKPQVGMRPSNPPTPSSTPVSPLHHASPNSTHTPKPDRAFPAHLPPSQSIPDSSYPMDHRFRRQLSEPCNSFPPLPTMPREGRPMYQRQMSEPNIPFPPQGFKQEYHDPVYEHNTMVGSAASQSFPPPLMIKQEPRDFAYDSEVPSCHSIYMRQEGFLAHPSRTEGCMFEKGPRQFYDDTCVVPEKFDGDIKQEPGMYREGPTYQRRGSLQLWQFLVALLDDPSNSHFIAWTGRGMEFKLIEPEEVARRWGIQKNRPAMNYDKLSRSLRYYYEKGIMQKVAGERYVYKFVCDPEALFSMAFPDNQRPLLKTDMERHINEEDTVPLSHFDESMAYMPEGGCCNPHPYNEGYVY
sequence,measurement,setting,value
CTAATG,binding signal,ETV1,"1.29 fold enrichment (6-mer frequency, TF over GST control)"
same,binding signal,ERF,"1.2 fold enrichment (6-mer frequency, TF over GST control)"
same,binding signal,ETV3L,"1.17 fold enrichment (6-mer frequency, TF over GST control)"
same,binding signal,ETS2,"1.25 fold enrichment (6-mer frequency, TF over GST control)"
same,binding signal,SPDEF,"1.11 fold enrichment (6-mer frequency, TF over GST control)"
same,binding signal,ETV7,"1.3 fold enrichment (6-mer frequency, TF over GST control)"
same,binding signal,ELF5,"1.23 fold enrichment (6-mer frequency, TF over GST control)"
same,binding signal,ETV3,"1.16 fold enrichment (6-mer frequency, TF over GST control)"
same,binding signal,ETV6,"1.3 fold enrichment (6-mer frequency, TF over GST control)"
